Reference: the supplement of paper PMC6555819

Columns and labels:
Assay in all cases: PBM binding z-score (relative to random genomic background probes); higher = stronger binding; sequences stand for … in GC…GCGATTGACAGCGTAGAATGAAGG
[1] = test system: FXR:RXRa (NR concentration 270 nM, RXRa partner concentration 90 nM)
How it was run: (§1)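 Ligand-free nuclear receptor dimers were bound for 1 h to custom Agilent 4×180K protein-binding microarrays. Detection used antibodies against each partner (one per run). Binding z-scores rest on regression-normalized fluorescence, with random background probes as the reference.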

[2] = test system: LXRa:RXRa (NR concentration 270 nM, RXRa partner concentration 90 nM)
How it was run: as §1

[3] = test system: LXRa homodimer (NR concentration 270 nM)
How it was run: as §1

[4] = test system: LXRb:RXRa (NR concentration 270 nM, RXRa partner concentration 90 nM)
How it was run: as §1

[5] = test system: LXRb homodimer (NR concentration 270 nM)
How it was run: as §1

[6] = test system: PPARa:RXRa (NR concentration 270 nM, RXRa partner concentration 90 nM)
How it was run: as §1

[7] = test system: PPARg:RXRa (NR concentration 180 nM, RXRa partner concentration 90 nM)
How it was run: as §1

[8] = test system: PPARg:RXRa 270nM:90nM, anti-RXR (NR concentration 270 nM, RXRa partner concentration 90 nM)
How it was run: as §1

[9] = test system: PPARg:RXRa 30nM:10nM, anti-RXR (NR concentration 30 nM, RXRa partner concentration 10 nM)
How it was run: as §1

[10] = test system: PPARg:RXRa 90nM:30nM, anti-RXR (NR concentration 90 nM, RXRa partner concentration 30 nM)
How it was run: as §1

[11] = test system: PPARg:RXRa DBDmut IVT, anti-RXR (DBD mutation: RXRa K156A/R161A, NR concentration 270 nM, RXRa partner concentration 90 nM)
How it was run: as §1

[12] = test system: PPARg:RXRa IVT, anti-PPARg (NR concentration 270 nM, RXRa partner concentration 90 nM)
How it was run: as §1

[13] = test system: PPARg DBDmut:RXRa IVT, anti-PPARg (DBD mutation: PPARg1 K132A/R137A, NR concentration 270 nM, RXRa partner concentration 90 nM)
How it was run: as §1

[14] = test system: PPARg DBDmut IVT, anti-PPARg (DBD mutation: PPARg1 K132A/R137A, NR concentration 270 nM)
How it was run: as §1

[15] = test system: PPARg homodimer (NR concentration 180 nM)
How it was run: as §1

[16] = test system: PXR:RXRa (NR concentration 270 nM, RXRa partner concentration 90 nM)
How it was run: as §1

[17] = test system: PXR homodimer (NR concentration 270 nM)
How it was run: as §1

[18] = test system: RARa:RXR (NR concentration 270 nM, RXRa partner concentration 90 nM)
How it was run: as §1

[19] = test system: RARa homodimer (NR concentration 270 nM)
How it was run: as §1

[20] = test system: RARb:RXRa (NR concentration 270 nM, RXRa partner concentration 90 nM)
How it was run: as §1

Sequence | PBM binding z-score [1] | PBM binding z-score [2] | PBM binding z-score [3] | PBM binding z-score [4] | PBM binding z-score [5] | PBM binding z-score [6] | PBM binding z-score [7] | PBM binding z-score [8] | PBM binding z-score [9] | PBM binding z-score [10] | PBM binding z-score [11] | PBM binding z-score [12] | PBM binding z-score [13] | PBM binding z-score [14] | PBM binding z-score [15] | PBM binding z-score [16] | PBM binding z-score [17] | PBM binding z-score [18] | PBM binding z-score [19] | PBM binding z-score [20]
CATACAGGGACAGCTAGGCCAGAGTAGGGACGGC | -0.116 | -0.651 | -0.464 | -0.85 | -0.351 | -0.533 | 0.544 | -0.673 | -0.277 | -0.633 | -0.69 | -0.181 | -1.17 | 0.371 | -0.647 | -0.731 | -0.605 | -0.361 | 0.0521 | 0.723
CCTACTGGGCCAAAGGCCATTGATTCCAATGCTC | -0.204 | -0.344 | -0.23 | -0.115 | -0.699 | 3.51 | 7.53 | 7.54 | 6.63 | 7.44 | 3.67 | 4.27 | -1.16 | -0.289 | 0.544 | -0.131 | -0.371 | 0.0662 | -0.609 | 0.924
TGGCCTAGGTCATGCGGGCCAGTATAGTGTCGGC | 3.58 | 2.57 | -0.464 | 1.2 | -1.55 | 3.28 | 1.7 | 2.2 | 0.139 | 0.89 | 1.03 | 2.44 | -0.76 | -1.48 | 0.35 | 1.12 | -0.591 | 2.07 | -0.739 | 3.53
ATCGAAAGGTCGAAGGAGAGTATACCCACCCGAA | 4.01 | 3.28 | 0.14 | 2.48 | 0.895 | 3.8 | 2.15 | 2.57 | 1.14 | 2.01 | -0.0352 | 1.35 | 0.946 | 0.145 | 1.41 | 2.39 | 0.0516 | 3.11 | 0.728 | 3.62
AGTCAAAGTTGATCTAGGTAACGTAAGATATGCT | -0.0957 | -0.391 | -0.431 | -0.102 | -0.616 | 0.713 | 1.39 | 1.2 | 0.421 | 0.958 | 0.813 | 2.74 | 0.517 | 1.07 | -0.371 | -0.212 | -0.146 | -0.0598 | -0.276 | 0.672
ATCTAAAGGTCGAAGGTGAGTATACCCACCCGAA | 4.51 | 4.47 | 0.846 | 3.2 | 1.12 | 4.71 | 5.11 | 5.19 | 2.76 | 4.36 | 0.448 | 2.65 | 1.07 | 0.686 | 1.22 | 2.87 | 0.401 | 4.15 | 0.981 | 3.76
CCTACTGGGCCAAAAAGGTAATTGATGCCGATAA | -0.234 | -0.225 | -0.561 | -0.28 | -0.84 | 0.543 | 0.593 | 1.19 | -0.018 | 0.799 | 3.15 | 2.69 | 0.336 | -0.668 | -0.39 | -0.331 | -0.647 | 0.114 | 0.142 | 0.108
GCTCGGAGGACAAGGTCACAGCTTTGTCCGTAGA | 4.17 | 3.99 | 0.175 | 3.17 | 0.142 | 4.56 | 3.68 | 4.17 | 1.12 | 2.98 | 0.831 | 3.16 | 0.822 | -0.625 | 2.33 | 3.9 | 0.00215 | 4.35 | 0.243 | 4.21
GCATATAGGTAATTCAAGGTGAAAGTCCGATTGT | 0.457 | 4.97 | 0.799 | 2.13 | -0.412 | 1.9 | 0.967 | 1.51 | 0.0519 | 0.865 | 3.96 | 3.53 | 0.595 | 0.845 | 0.811 | 0.919 | 0.171 | 2.33 | 0.378 | 0.678
CGAACTAGGTAAAGGACAGTGAATCTCCGCACGC | -0.281 | -0.379 | -0.301 | -0.788 | -0.59 | 1.32 | 1.51 | 1.3 | -0.0812 | 0.891 | 5.6 | 4.4 | 0.46 | -0.605 | 0.363 | -0.407 | -0.167 | -0.453 | -0.188 | 1.21
ATATGTAGGTTACGTCCGGGTCATTCAGGCTATG | 2.37 | 4.62 | 1.21 | 3.12 | 0.722 | 4.6 | 5.86 | 5.24 | 2.88 | 4.48 | 7.35 | 7.47 | 4.19 | 3.42 | 3.1 | 3.87 | 2.03 | 4.08 | 0.587 | 2.47
TGAATGAGGTCAAAGATCAGGGAACGTGGCGTCG | 7.57 | 6.26 | 1.74 | 4.88 | 2.72 | 6.45 | 9.41 | 8.31 | 7.23 | 9.22 | 5.48 | 6.25 | 2.11 | 0.903 | 2.17 | 5.41 | 1.74 | 6.5 | 1.38 | 4.99
CCTACTGGGCCATGAAAGGTCATTGATTCAGTGA | 3.25 | 4.74 | 4.74 | 3.86 | 0.00492 | 4.16 | 2.9 | 4.17 | 1.44 | 3.24 | 4.45 | 4.58 | 0.322 | 0.328 | 3.71 | 5.2 | 1.71 | 5.37 | 1.41 | 3.62
ATCGAAATGTCGTGAGGTGAGTATACAGAAAGGC | 0.101 | -0.0819 | -0.191 | -0.0754 | -0.00242 | -0.0374 | 0.546 | -0.0357 | -0.12 | 0.0916 | -0.876 | 0.356 | 1.2 | 0.426 | -0.35 | -0.158 | -0.418 | 0.27 | -0.172 | 0.61
